# Screening results (PubChem BioAssay)
# This is a sample that favours compounds with a hit; in the whole collection about 19% have one here.
# IL-1B inflam inh: qHTS for Inhibitors of Inflammasome Signaling: IL-1-beta AlphaLISA Primary Screen | 4.7% of 360,000 active | THP-1 LPS/ATP IL-1B secretion, AlphaLISA, 16 h; stronger effect = lower value | AID 743279, 2014 | activity change, % at 57.5 µM; in the data active means activity change below about -50%; inconclusive means mostly about -30% to -49%
#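 Secreted IL-1B measured by AlphaLISA bead assay after 16 h compound exposure of THP-1 cells; compounds (final up to 57.5 uM) added 1 h before LPS (250 ng/mL) and ATP (1.25 mM) stimulation; lower signal means less secretion.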
# DT40 TDP1 CPT: qHTS for Inhibitors of human tyrosyl-DNA phosphodiesterase 1 (TDP1): qHTS in cells in presence of CPT | chicken DT40 Tdp1-/-;hTDP1 cells + 20 nM CPT, ATP luminescence, 48 h | AID 686979, 2013 | 12% of 420,000 active | Potency, µM (titrated, usually from 46.2 µM), inactives show at the top dose activity change, negative = growth inhibition, actives largely listed as inhibitors; further: potency means the concentration at half of the fitted maximal effect; nearly all actives have a fitted effect of over 55% in size
#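 Chicken DT40 Tdp1-/- cells complemented with human TDP1, 400 cells/well, exposed to compounds plus 20 nM camptothecin for at least 48 h at 37 C; viability read as ATP content by CellTiter-Glo luminescence.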
# HT1080 IDH1KD tx: qHTS for induction of synthetic lethality in tumor cells producing 2HG: qHTS for the HT-1080-IDH1KD cell line; Potency, µM (top dose mostly 46.1 µM), for the others: at the highest dose activity, negative = toxicity, most hits filed as cytotoxic; 2% of 360,000 active; AID 686971, 2013; HT-1080 IDH1 knockdown viability, ATP luminescence, 48 h;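 further: potency means the concentration at half of the fitted maximal effect; 0% = DMSO wells and -100% = cell-free medium wells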
#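 After a 2 h attachment period, IDH1KD HT-1080 cells took pin-transferred compound for 48 h at 37 °C; ATP-based luminescence after 10 min room-temperature reagent incubation reported viability.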
# DT40 TDP1 no CPT: qHTS for Inhibitors of human tyrosyl-DNA phosphodiesterase 1 (TDP1): qHTS in cells in absence of CPT. DT40 Tdp1-/- hTDP1 cells, no CPT, ATP luminescence, 48 h. Potency, µM (doses to about 46.2 µM), without a hit: at the top dose activity change, negative = growth inhibition, hits mostly inhibitors. 15% of 420,000 active. AID 686978, 2013; further: potency means the concentration at half of the fitted maximal effect; nearly all actives have a fitted effect of over 55% in size
#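 A cellular qHTS used chicken DT40 cells lacking endogenous Tdp1 but carrying stably transfected human TDP1. Compounds were applied without camptothecin, and cell growth kinetics were judged by ATP-dependent luminescence after ≥48 hr.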
# HT1080NT lethal: qHTS for induction of synthetic lethality in tumor cells producing 2HG: qHTS for the HT-1080-NT fibrosarcoma cell line; AID 686970, 2013; HT-1080-NT fibrosarcoma viability, CellTiter-Glo ATP luminescence, 48 h; Potency, µM (series often up to 46.1 µM), without a hit: at the highest dose activity, negative = less viability, actives largely listed as cytotoxic; 1.6% of 360,000 active;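 further: NT is the 2HG producing partner of a matched IDH1 knockdown line; potency means the concentration at half of the fitted maximal effect; 0% = DMSO-treated cells and -100% = media-only wells without cells; nearly all actives have a fitted effect of over 55% in size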
#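 Luminescent CellTiter-Glo readout after 48 hours of compound exposure at 37 degrees C defined viability of HT-1080-NT cells. Activity was normalized to DMSO wells and cell-free media wells; concentration-response curves were fitted and assigned curve classes.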
# Active calls of the source: *; ? = inconclusive; · = no result shown; [ ] = dose if it differs, or a comment. Unless noted, the call rests on the fitted dose curve; in most records, active means well fitted curve in the direction sought with a large enough effect; inconclusive means small, poorly fitted or top-dose-only effect, or another doubt; inactive means no such curve, though single readings can be large; an effect the other way counts as inactive or inconclusive. Unless noted, on the % scale 0 is the no-effect control and ±100 the full control effect.
SMILES,IL-1B inflam inh,DT40 TDP1 CPT,HT1080 IDH1KD tx,DT40 TDP1 no CPT,HT1080NT lethal
COc1ccc(S(=O)(=O)N2CCCCCC2)cc1C(=O)Nc1cc(C)ccn1,-27,21µM*,-18%,?,-5%[9.24 µM]
COc1ccc(C2NC(=O)c3ccccc3O2)cc1 (stereo unspecified),-15,-10%,10%,-7%,6%
C[C@H](NC(=O)c1[nH]cnc1C(=O)Nc1ccccc1)c1ccccc1,4,?,-14%,?,-13%
COC(=O)C1=C(C)N(Cc2cccnc2)C(=O)/C1=C\c1sccc1C,-53*,-23%,-14%,-22%,-5%
CCOc1cc(/C=C(\C#N)C(N)=O)ccc1OCc1c(C)no[n+]1[O-],-22,8%,-8%,8%,-13%
CN(C)c1ccc(C(CNS(=O)(=O)c2ccc3ccccc3c2)N2CCOCC2)cc1 (stereo unspecified),-10,0%,3%,-1%,0%
O=c1cc(O)n(-c2ccccc2)c(=S)[nH]1,11,21µM*,11%,?,4%
Cc1ccnc(NC(=O)CCC(=O)N(CC(=O)NCc2ccccc2)c2ccc3c(c2)OCO3)c1,5,7.3µM*,20%,23µM*,-1%
COc1cccc(NC(=O)c2cnc(SCC(=O)NCc3ccc4c(c3)OCO4)n(C)c2=O)c1,-11,21µM*,6%,12µM*,7%
O=[N+]([O-])c1ccc(N(CC(O)CN2CCCCC2)S(=O)(=O)c2ccccc2)cc1 (stereo unspecified),-10,?,-24%,-13%,-20%
O=C(OCc1cc2ccccc2[nH]c1=O)c1cccc([N+](=O)[O-])c1,13,-7%,10%,-15%,5%
Cc1nc(NC(=O)c2ccco2)sc1C(=O)O,19,6.5µM*,23µM*,10µM*,23µM*
COc1ccccc1C(=O)ON=C1c2ccccc2-c2ccccc21,-11,-27%,-15%,23µM*,-10%
CCS(=O)(=O)Nc1cccc(C(=O)CC2(O)C(=O)Nc3ccccc32)c1 (stereo unspecified),-14,-10%,-5%,-26%,0%
COc1ccc(CCC(C)NCc2cc(OC)cc(OC)c2)cc1 (stereo unspecified),-17,?,-3%,?,1%
CN(CC(=O)Nc1c(Cl)cccc1Cl)C(=O)c1n[nH]c2ccccc12,0,2%,2%,-9%,3%
COc1ccc(C2C(C(=O)c3cccs3)=C(O)C(=O)N2Cc2cccnc2)cc1OC (stereo unspecified),27,3%,16%,-3%,16%
COc1ccccc1C1CN(Cc2cccnc2)Cc2ccccc2O1 (stereo unspecified),·,5%[9.04 µM],·,-19%,·
COc1ccc(-n2c(CN3CCN(Cc4ccccc4)CC3)nc3ccc([N+](=O)[O-])cc3c2=O)c(OC)c1,62,?,-2%,-7%,-11%
N/C(Cc1cccs1)=N\OC(=O)COc1ccc(Cl)cc1Cl,-16,-18%,12%,-9%,4%
COc1ccc(OC)c(C(=O)NC(CC(N)=O)c2ccc(NCCN3CCCCC3)c([N+](=O)[O-])c2)c1 (stereo unspecified),16,?,-1%,?,12%
Cc1onc(-c2ccccc2)c1C(=O)NCc1ccccc1F,-12,2%,-4%,-22%,-1%
Cc1cc(F)ccc1S(=O)(=O)NCC(c1cccnc1)N1CCc2ccccc21 (stereo unspecified),-6,?,2%,16µM*,1%
COc1cc(OC)c2c(-c3cccc(-c4ccc(C(F)(F)F)cc4)c3)cc(=O)oc2c1,115,4.6µM*,3%,2.6µM*,7%
Cc1ccccc1OCC(=O)Nc1ccc2nc(SCc3ccccc3)sc2c1,·,-13%,·,4%,·
SMILES,IL-1B inflam inh,DT40 TDP1 CPT,HT1080 IDH1KD tx,DT40 TDP1 no CPT,HT1080NT lethal
CC(=O)OCC(=O)C1(O)CCC2C3CC(F)C4=CC(=O)CCC4(C)C3C(=O)CC21C (stereo unspecified),-18,21%,?,-18%,16%
Cc1ccc(C(=O)NCCOc2ccc(Cl)cc2)cc1,-5,12%,1%,-4%,-1%
Cc1ccnc(NC(=O)C2CCN(S(=O)(=O)c3ccc4c(c3)CC(C)N4C(=O)C3CCC3)CC2)c1 (stereo unspecified),-69*,?,?,?,-21%
CCCCNC(=O)c1c(CSc2ccc(Cl)cc2)noc1C(=O)NCc1ccccc1,13,18µM*,2%,?,0%
COc1cccc(NC(=O)N(C)C[C@H]2OCc3cnnn3CCCC(=O)N([C@H](C)CO)C[C@@H]2C)c1,23,-15%,1%,-11%,4%
CCCNC(=O)C(=O)Nc1ccc2c(c1)N(S(=O)(=O)c1cccs1)CCC2,20,15µM*,?,23µM*,?
CCOC(=O)c1cnc(-n2nc(C)cc2C)nc1Nc1ccc(N(C)C)cc1,-5,1.3µM*,-20%,1.8µM*,-8%
Cc1ccc(NC(=O)c2ccc(N/N=C/c3cccc(O)c3)c([N+](=O)[O-])c2)cc1,52,9.2µM*,7.3µM*,12µM*,7.3µM*
CCNC(=S)N(CCc1c(C)[nH]c2ccc(F)cc12)Cc1cccnc1,-4,?,-8%,26µM*,-2%
Cc1nc2cc(-c3cccc(F)c3)nn2c(C)c1CCC(=O)NC(C)c1ccc2c(c1)OCCO2 (stereo unspecified),-7,16µM*,1%,?,-17%
Cc1ccnc(N2CCC(C(=O)NCc3ccccc3F)CC2)n1,40,7%,-5%,8%,4%
Cc1ccc([C@H]2N[C@]3(CCCN(Cc4ccc(C(F)(F)F)cc4)C3=O)[C@H]3C(=O)N(C)C(=O)[C@@H]23)cc1,9,21µM*,12%,13µM*,-4%
Cc1ccc(C(=O)c2cn(Cc3cccc(F)c3)c3nc(C)ccc3c2=O)cc1,·,?,·,21µM*,·
O=c1[nH]c2cc3c(cc2cc1CN(CCc1ccccc1)C(=S)NCCCN1CCOCC1)OCCO3,-11,?,10%,21µM*,10%
FC(F)(F)c1ccccc1-c1nc(Nc2ccncc2)c2ccccc2n1,·,?,·,-63%,·
CCN=c1scc(-c2cccs2)n1/N=C/c1cc(OC)ccc1O,-62*,?,-25%,21µM*,-17%
CCOc1cccc(C(=O)Nc2cc(C)c(O)c(-c3nc4ncccc4o3)c2)c1,·,-6%,·,-11%,·
